Screening data (PubChem)
This is a sample that favours compounds with a hit; in the whole collection about 11% have one here.
VP16 counter – inhibits Gal4-VP16 luciferase reporter, ROR gamma counter-screen; 310,000 tested, 3.5% active; Potency, µM (highest dose often 53.6 µM), inactives show at the highest dose activity, negative = inhibition, actives largely listed as inhibitors; Drosophila S2 Gal4-VP16 UAS-luciferase, luminescence, 20 h;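 further: Gal4-VP16 expression switched on by copper sulfate through the metallothionein promoter; potency means the concentration at half of the fitted maximal effect; on the % scale 0 is the no-effect control and ±100 the full control effect; nearly all actives have a fitted effect of over 50% in size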
MCF10A rerep – inducers of DNA re-replication in MCF 10A breast cells. MCF 10A DNA re-replication, Hoechst nuclear intensity, 48 h. Potency, µM (doses to about 46.1 µM), inactives show top-dose activity, positive = re-replication, usual class: activators. 350,000 tested, 2.9% active. AID 624296; further: potency means the concentration at half of the fitted maximal effect; % of control where 0% means no effect; nearly all actives have a fitted effect of over 50% in size
IL-1B inflam inh – blocks inflammasome-driven IL-1 beta release; THP-1 LPS/ATP IL-1B secretion, AlphaLISA, 16 h; stronger effect = lower value; activity change, % at 57.5 µM; 360,000 tested, 4.7% active; in the data active means activity change below about -50%; inconclusive means mostly about -30% to -49%; further: on the % scale 0 is the no-effect control and ±100 the full control effect
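THP-1 cells pretreated 1 hr with compounds (up to 57.5 uM final), then stimulated with LPS (250 ng/mL final) plus ATP (1.25 mM final); secreted IL-1B measured by AlphaLISA after 16 hr, decreased signal indicating inhibition.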
RORgamma inh – blocks mouse ROR gamma transcriptional activity; 310,000 tested, 5.4% active; Drosophila S2 Gal4-RORgamma UAS-luciferase reporter, 20 h; Potency, µM (top dose mostly 53.6 µM), for inactives: at the top dose activity change, negative = inhibition, hits mostly inhibitors; P51450; AID 2551; further: potency means the concentration at half of the fitted maximal effect; on the % scale 0 is the no-effect control and ±100 the full control effect; nearly all actives have a fitted effect of over 60% in size
Target sequence (P51450 whole entry, looked up, the tested form may be a part): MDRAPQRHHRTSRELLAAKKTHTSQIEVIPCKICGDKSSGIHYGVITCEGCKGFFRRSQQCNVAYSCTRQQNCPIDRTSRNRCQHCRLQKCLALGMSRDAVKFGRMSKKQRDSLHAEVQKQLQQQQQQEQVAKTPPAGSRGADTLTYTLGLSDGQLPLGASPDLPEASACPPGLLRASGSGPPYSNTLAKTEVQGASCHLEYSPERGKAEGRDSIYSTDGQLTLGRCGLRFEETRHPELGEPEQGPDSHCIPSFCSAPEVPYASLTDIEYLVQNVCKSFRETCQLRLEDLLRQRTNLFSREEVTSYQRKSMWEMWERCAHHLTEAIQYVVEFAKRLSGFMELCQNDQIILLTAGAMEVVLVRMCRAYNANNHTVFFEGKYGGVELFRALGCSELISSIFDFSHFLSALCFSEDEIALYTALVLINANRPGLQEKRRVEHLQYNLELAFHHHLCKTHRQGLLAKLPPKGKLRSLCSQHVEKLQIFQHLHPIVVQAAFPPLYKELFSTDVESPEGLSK
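Stably transfected Drosophila Schneider cells are the test system, with ROR gamma fused to Gal4 and luciferase under UAS control; luminescence is read after 20 hr of 700 uM copper sulfate induction at ambient temperature.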
SW480 rereplic – induces DNA re-replication in SW480 colon adenocarcinoma cells. SW480 DNA re-replication, Hoechst DNA content imaging, 48 h. Potency, µM (titrated, usually from 46.1 µM), for inactives: at the top dose re-replication activation, usual class: activators. 340,000 tested, 1.8% active. AID 624297; further: potency means the concentration at half of the fitted maximal effect; % of control where 0% means no effect; nearly all actives have a fitted effect of over 55% in size
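First, 250 cells per well were seeded. Next, compound or vehicle (23 nL) was pinned in, plates sat 48 hr at 37 C. Finally Hoechst was added for 40 min before fluorescence scanning.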
* = called active by the depositor; i = inactive; u = inconclusive; x = no result shown; ! = not confirmed by another sample; [ ] = dose if it differs, or a comment. Unless noted, the call rests on the fitted dose curve; in most records, active means well fitted curve in the direction sought with a large enough effect; inconclusive means small, poorly fitted or top-dose-only effect, or another doubt; inactive means no such curve, though single readings can be large; an effect the other way counts as inactive or inconclusive.

SMILES | VP16 counter | MCF10A rerep | IL-1B inflam inh | RORgamma inh | SW480 rereplic
COc1ccccc1N1CCN(C(=O)c2cc(C(=O)N3CCN(c4ccccc4OC)CC3)cc([N+](=O)[O-])c2)CC1 | -5.6% | 0.1% | 18.5 | -17.8% | 0.2%
Cc1cc(-c2cccc([N+](=O)[O-])c2)nc2ccccc12 | 13.0% | -0.9% | 9.9 | 12.5% | -2.3%
CC[C@H](C)C(N)C(=O)O (stereo partly specified) | -0.9% | x | x | -3.9% | x
c1ccc(C2CSc3ccccc3N2)cc1 (stereo unspecified) | -2.8% | 1.2% | 25.8 | -10.7% | 7.1%
C/C(=N\Nc1nc2c(s1)CCCC2)c1ccc(Cl)cc1 | 11.2µM* | u | -55.5* | 1.26µM* | u
COc1ccc(NS(=O)(=O)c2cccc(N/C(=N\S(=O)(=O)c3ccccc3)c3ccc(F)cc3)c2)cc1 | -25.6% | u | -6.3 | u | u
O=C(c1ccc(Br)cc1)N1CCN(c2ccccn2)CC1 | x | x | 0.0 | x | x
COc1ccccc1CNCC(=O)Nc1ccc(N(C)C)cc1 | -16.7% | 0.4% | 8.0 | 0.7% | -22.0%
COc1ccc(-c2nnc(SCCC(=O)O)n2-c2ccccc2)cc1 | -16.8% | 1.9% | 9.9 | 12.6µM* | -6.9%
CN(Cc1ccccc1)C(=O)C(=O)c1ccccc1 | x | x | -2.7 | x | x
COCCCN=Cc1c(C)[nH]n(-c2ccc(Br)c(C)c2)c1=O | 6.31µM* | u | 8.6 | 7.08µM* | -85.4%
COc1ccc(OC)c(NC(=O)C2(C)CCN2Cc2ccsc2)c1 (stereo unspecified) | x | x | -9.4 | x | x
C=CCN(CC=C)c1nc2ccccc2nc1C(C#N)C(=O)OCCOC (stereo unspecified) | -3.2% | 9.1% | u | -25.9% | 0.5%
CCCNC(=S)Nc1ccc(Nc2ccccc2)cc1 | 15.8µM* | 3.9% | u | 5.01µM* | -3.1%
c1cnc(SCCOc2cccc3ccccc23)nc1 | u | 14.1% | -8.5 | u | -0.3%
COc1cc2c(cc1OC)CN(c1nc(-c3cccnc3)nc3ccccc13)CC2 | -5.5% | u | -104.0* | 19.8% | 5.5%
Cc1cc(Cl)c(OCCCN2CCCCC2)c(Br)c1 | -2.0% | -0.8% | -78.8* | -34.6% | -2.2%
CCC(C)Sc1cccc(-c2nc3ccc(C)cn3c2NCc2ccccc2)c1 (stereo unspecified) | x | 11.6µM* | -104.0*! | x | u
O=C(N/N=C/C=C\c1ccccc1[N+](=O)[O-])c1cccnc1 | u | 0.9% | -4.7 | 10µM* | 7.1%
CCC1CCCCN1C(=S)NC(=O)c1ccc([N+](=O)[O-])cc1 (stereo unspecified) | 0.282µM* | u | 0.0 | 0.251µM* | u
COc1ccc(S(=O)(=O)N(C)CC(=O)NCc2cccnc2)cc1OC | -3.1% | 23.1µM* | -3.3 | 0.9% | -4.7%
COc1ccc(NC(=O)CS(=O)(=O)c2cn(CC(=O)N3CCCC3)c3ccccc23)c(OC)c1 | 2.0% | -0.3% | i | 0.6% | -16.4%
COc1cc(SC)ccc1C(=O)Nc1c(Cl)cncc1Cl | u | 12.6% | -67.0* | 7.4% | -0.9%
CC#CCN1c2ccccc2[C@]23C[C@@H](C(=O)OC)N(C(=O)c4cc(C)oc4C)C2=NC(C(=O)OC)=C(C(=O)OC)[C@H]13 | 3.8% | -48.1% | -20.9 | 18.2% | -27.0%[9.22 µM]
O=C(Cc1ccc([N+](=O)[O-])cc1)NCC1CCCO1 (stereo unspecified) | 7.9% | -0.8% | -2.2 | -11.5% | 0.1%
SMILES | VP16 counter | MCF10A rerep | IL-1B inflam inh | RORgamma inh | SW480 rereplic
O=C(NNc1ccc([N+](=O)[O-])cc1[N+](=O)[O-])c1ccco1 | u | 8.5% | -61.9* | u | -1.4%
CCOc1ccc(C(=O)Nc2ccccc2N2CCOCC2)cc1 | 0.8% | 11.6% | -21.3 | -19.3% | -1.1%
COc1cccc(-c2cncnc2Nc2ccc(F)cc2)c1 | 7.4% | x | x | 3.2% | x
Cc1onc(-c2c(F)cccc2Cl)c1C(=O)NC1CC1 | -3.1% | -0.3% | 9.8 | 16.0% | -2.3%
N#Cc1cccc(NC(=O)N2CCC(c3nc4c(nnn4Cc4cccc(Cl)c4)c(=O)[nH]3)CC2)c1 | -1.9% | -0.9% | -62.7* | 24.7% | 7.2%
COc1ccc(N(CC2CO2)S(=O)(=O)c2ccccc2)cc1 (stereo unspecified) | -14.3% | u | -68.8* | 0.1% | 22.2%
